CYP2C9 act – increases human cytochrome P450 2C9 activity; P11712; recombinant CYP2C9, luciferin-H conversion, luminescence; active compounds read high; factor 1 = untreated enzyme, 0 = blocked; activation factor at 5 µM; hit rate 1.4% among 96,000; AID 1024;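 active = activation factor of 2 or more for CYP2C9 at a 5 µM dose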;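 note: 0 = sulfaphenazole-blocked wells and 1 = vehicle-only wells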
Target sequence (P11712 whole entry, looked up): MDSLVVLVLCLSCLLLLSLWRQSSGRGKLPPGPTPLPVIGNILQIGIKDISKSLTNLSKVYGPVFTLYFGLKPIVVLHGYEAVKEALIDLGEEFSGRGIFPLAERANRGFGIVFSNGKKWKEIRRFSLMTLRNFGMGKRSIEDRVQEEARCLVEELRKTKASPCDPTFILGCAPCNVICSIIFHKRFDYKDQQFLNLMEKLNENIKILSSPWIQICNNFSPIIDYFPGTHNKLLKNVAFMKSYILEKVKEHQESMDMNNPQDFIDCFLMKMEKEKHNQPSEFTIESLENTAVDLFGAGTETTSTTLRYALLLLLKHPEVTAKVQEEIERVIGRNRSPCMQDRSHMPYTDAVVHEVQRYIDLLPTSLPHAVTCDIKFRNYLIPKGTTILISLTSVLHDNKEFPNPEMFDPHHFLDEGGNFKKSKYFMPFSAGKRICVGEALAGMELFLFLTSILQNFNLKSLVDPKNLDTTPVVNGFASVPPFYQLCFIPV
CYP2C9 inhib – blocks human cytochrome P450 2C9; P11712; CYP2C9 Supersomes, luciferin-H conversion, luminescence; inhibition, % at 5 µM; hit rate 20% among 96,000; AID 777;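 active = blocking of liver enzyme CYP2C9 beyond about 50% at 5 µM, limit read from the data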
CYP2C19 activ – increases human CYP2C19 enzyme activity. recombinant CYP2C19, luciferin-H EGE luminescence; active compounds read high; 0 = fully inhibited enzyme, 1 = untreated enzyme. activation factor at 5 µM. 96,000 tested, under 10 active;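 active = activation factor of at least 2 at 5 µM in the primary screen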;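 note: 0 = wells with 2.5 mM tranylcypromine and 1 = vehicle-only wells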
CYP2C19 inh – inhibitors of human CYP2C19; P33261; CYP2C19 Supersomes, luciferin-H EGE luminescence, 30 min; inhibition, % at 5 µM; hit rate 21% among 96,000;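 active = CYP2C19 inhibition above a set limit at 5 µM in the primary screen, cut at about 50% in these data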;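 note: plate controls were negative control wells for no effect and 2.5 mM tranylcypromine positive control for full effect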
Measles CPE – protection of cells from measles virus; Measles virus-infected cells, CPE protection, absorbance; protection (pct of control), % at 4 µM; hit rate 1.5% among 140,000; AID 841; in the data active = protection mostly above about 24%, no sharp cut-off; inactive = mostly below about 26%
* = called active by the depositor. Compounds with a hit are over-represented: about 22% of the library has one in this group of screens.

What do the screens show for `O=S(=O)(Nc1ccc2nc(-c3ccc(Br)o3)[nH]c2c1)c1ccccc1`?
CYP2C9 act: 0.1; CYP2C9 inhib: 94*; CYP2C19 activ: 0.1; CYP2C19 inh: 91*; Measles CPE: 23

How did Cc1cc(C(=O)N2CCc3ccccc32)n(-c2ccccc2)n1 do in these assays?
CYP2C9 act: 0.3; CYP2C9 inhib: 68*; CYP2C19 activ: 0.2; CYP2C19 inh: 75*; Measles CPE: 4

What do the screens show for `COC(=O)c1cc2sccc2n1Cc1ccc(C)cc1`?
CYP2C9 act: 0.8; CYP2C9 inhib: 18; CYP2C19 activ: 0.9; CYP2C19 inh: 6; Measles CPE: 19

Results for Clc1ccc(CSc2nnc(-c3ccncc3)o2)cc1 ?
CYP2C9 act: 0.2; CYP2C9 inhib: 82*; CYP2C19 activ: 0.1; CYP2C19 inh: 92*; Measles CPE: 1

How did COc1ccc(S(=O)(=O)N2CCCCC2C(=O)O)cc1OC (configuration not stated) do in these assays?
CYP2C9 act: 1; CYP2C9 inhib: 4; CYP2C19 activ: 1; CYP2C19 inh: 0; Measles CPE: 8

Results for O=C(COC(=O)/C=C/c1cccc(Cl)c1)NCCc1ccc(Cl)cc1Cl ?
Measles CPE: 14

How did Cc1nc2c(C(=O)NCc3ccc4c(c3)OCO4)cnn2c(C)c1Cc1ccc(F)cc1Cl do in these assays?
CYP2C9 act: 0.1; CYP2C9 inhib: 86*; CYP2C19 activ: 0.4; CYP2C19 inh: 59*; Measles CPE: 0

How did CCCS(=O)(=O)c1c(S(=O)(=O)CCC)c2cc(CC)ccn2c1C(=O)OC do in these assays?
CYP2C9 act: 0.6; CYP2C9 inhib: 43; CYP2C19 activ: 0.8; CYP2C19 inh: 25; Measles CPE: 3

Results for C=CCn1c(SCC(=O)O)nnc1-c1ccc(C(C)(C)C)cc1 ?
CYP2C9 act: 1; CYP2C9 inhib: -5; CYP2C19 activ: 1.1; CYP2C19 inh: -6; Measles CPE: 8

How did CCOC(=O)C1=C(N)c2ccccc2CC1C(C)C (configuration not stated) do in these assays?
CYP2C9 act: 0.2; CYP2C9 inhib: 81*; CYP2C19 activ: 0; CYP2C19 inh: 96*; Measles CPE: 0

How did O=C(c1ccccc1Cl)N1N=C(c2ccc(Br)cc2)CC1c1nc2ccccc2[nH]1 (configuration not stated) do in these assays?
CYP2C9 act: 0.3; CYP2C9 inhib: 67*; CYP2C19 activ: 0.5; CYP2C19 inh: 50*; Measles CPE: 8

What do the screens show for `CC(C)(C)NC(=O)COc1ccc(-c2ccccc2)cc1`?
CYP2C9 act: 1.2; CYP2C9 inhib: -18; CYP2C19 activ: 0.9; CYP2C19 inh: 10; Measles CPE: 9

What do the screens show for `CCNC(=O)/C(C#N)=C/c1c(N2CC(C)OC(C)C2)nc2ccccn2c1=O` (configuration not stated)?
Measles CPE: 6

What do the screens show for `Nc1nc(SCC(=O)N2N=C3/C(=C/c4ccco4)CCCC3C2c2ccco2)n[nH]1` (configuration not stated)?
CYP2C9 act: 0.6; CYP2C9 inhib: 36; CYP2C19 activ: 0.5; CYP2C19 inh: 51*; Measles CPE: 7

Results for O=C(CC1Nc2ccccc2NC1=O)NC1CCCCC1 (configuration not stated) ?
CYP2C9 act: 2.2*; CYP2C9 inhib: -122; CYP2C19 activ: 0.9; CYP2C19 inh: 11; Measles CPE: 8

How did Cc1cc(-n2nc(C)cc2C)nc(NS(=O)(=O)c2ccccc2)n1 do in these assays?
CYP2C9 act: 0.9; CYP2C9 inhib: 9; CYP2C19 activ: 1; CYP2C19 inh: -2; Measles CPE: 3

How did CCOc1ccc(C(=O)NC(=S)N(Cc2ccccc2)Cc2ccccc2)cc1 do in these assays?
CYP2C9 act: 0.5; CYP2C9 inhib: 53*; CYP2C19 activ: 0.7; CYP2C19 inh: 29; Measles CPE: 17

Results for CN(C)NC(=S)Nc1ccc(Cl)cc1 ?
CYP2C9 act: 0.8; CYP2C9 inhib: 24; CYP2C19 activ: 0.1; CYP2C19 inh: 91*; Measles CPE: 10

What do the screens show for `CN(C)CC1CCCCC1C1(O)c2ccccc2CSc2sccc21` (configuration not stated)?
Measles CPE: 9

How did CCCCn1c(=O)[nH]c(=O)c2c1nc(-c1ccc(-c3ccccc3Br)o1)n2CC do in these assays?
CYP2C9 act: 0.5; CYP2C9 inhib: 47; CYP2C19 activ: 0.9; CYP2C19 inh: 15; Measles CPE: 21

How did O=C(Nc1cc(S(=O)(=O)N2CCCC2)ccc1Cl)C1=COCCO1 do in these assays?
CYP2C9 act: 0.6; CYP2C9 inhib: 36; CYP2C19 activ: 0.5; CYP2C19 inh: 52*; Measles CPE: 27

How did COC(=O)c1ccccc1NC(=O)Cn1c(CCC(=O)O)ccc1-c1cccs1 do in these assays?
CYP2C9 act: 0.7; CYP2C9 inhib: 33; CYP2C19 activ: 0.5; CYP2C19 inh: 53*; Measles CPE: 9

What do the screens show for `COc1ccc(C2C(C(=O)Nc3cccc(C)n3)c3ccccc3C(=O)N2C)cc1` (configuration not stated)?
CYP2C9 act: 0.6; CYP2C9 inhib: 43; CYP2C19 activ: 0.8; CYP2C19 inh: 17; Measles CPE: 16

What do the screens show for `O=C(CN1C(=O)C2CC=CCC2C1=O)Nc1nnc(SCc2ccc(F)cc2)s1` (configuration not stated)?
CYP2C9 act: 1.2; CYP2C9 inhib: -16; CYP2C19 activ: 1; CYP2C19 inh: -2; Measles CPE: 28

What do the screens show for `CCOC(=O)c1[nH]c2ccc(OCC)cc2c1NC(=O)CN1CCCC(C)C1` (configuration not stated)?
CYP2C9 act: 0.4; CYP2C9 inhib: 60*; CYP2C19 activ: 0.2; CYP2C19 inh: 78*; Measles CPE: 4

Results for CCNc1nc(N)c(C(=O)c2ccc(Cl)s2)s1 ?
CYP2C9 act: 0.5; CYP2C9 inhib: 54*; CYP2C19 activ: 0.2; CYP2C19 inh: 83*; Measles CPE: 3

How did CN(C)c1ccc(NC(=S)NC(=O)/C=C/c2ccc(Cl)cc2)cc1 do in these assays?
CYP2C9 act: 1.1; CYP2C9 inhib: -13; CYP2C19 activ: 1; CYP2C19 inh: 4; Measles CPE: 4

How did Cc1cc(=O)oc(C)c1C(=O)N1CCN(C(c2ccccc2)c2ccccc2)CC1 do in these assays?
CYP2C9 act: 0.6; CYP2C9 inhib: 36; CYP2C19 activ: 0.6; CYP2C19 inh: 40; Measles CPE: 3

What do the screens show for `Cc1ccc(C(=O)/C=C/c2c[nH]c3ccccc23)cc1`?
CYP2C9 act: 0.3; CYP2C9 inhib: 69*; CYP2C19 activ: 0.3; CYP2C19 inh: 68*; Measles CPE: 2

What do the screens show for `COc1ccccc1N1CCN(C(=O)CSc2nnc(NC(=O)C3CCC3)s2)CC1`?
CYP2C9 act: 0.2; CYP2C9 inhib: 82*; CYP2C19 activ: 0.5; CYP2C19 inh: 51*; Measles CPE: 2

Results for O=C(c1ccsc1)N1CCN(C(=O)c2cccs2)CC1 ?
CYP2C9 act: 0.3; CYP2C9 inhib: 67*; CYP2C19 activ: 0.1; CYP2C19 inh: 95*; Measles CPE: 5

What do the screens show for `Cc1sc(NC(=O)CSc2nnnn2C2CCCC2)c(C#N)c1C`?
CYP2C9 act: 0.9; CYP2C9 inhib: 9; CYP2C19 activ: 1.1; CYP2C19 inh: -11; Measles CPE: 23

How did Cc1[nH]n(-c2ccccc2)c(=O)c1-c1ccc(Cl)cc1 do in these assays?
CYP2C9 act: 0.5; CYP2C9 inhib: 45; CYP2C19 activ: 1; CYP2C19 inh: 3; Measles CPE: 2

What do the screens show for `CC(=O)NCCCc1c[nH]c2ccc(Cl)cc12`?
CYP2C9 act: 0.5; CYP2C9 inhib: 47; CYP2C19 activ: 0.2; CYP2C19 inh: 80*; Measles CPE: 12

Results for O=C1C(=O)N(CCN2CCOCC2)C(c2ccncc2)/C1=C(/O)c1ccc2c(c1)OCO2 (configuration not stated) ?
Measles CPE: 9

What do the screens show for `OC(c1ccccc1)C1CN(Cc2ccccc2)CCC1(O)c1ccccc1` (configuration not stated)?
CYP2C9 act: 0.9; CYP2C9 inhib: 15; CYP2C19 activ: 0.3; CYP2C19 inh: 67*; Measles CPE: 16
